# Out of some 2,000 compounds screened, fewer than 10 were called active.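 How the source made its calls: active means growth inhibition of at least 75% in every replicate, which also brings the mean inhibition to 75% or more; inconclusive means mean inhibition 75% or more but some replicate under 75%; inactive means the rest.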 The list is a sample of the results.
# Experiment: growth inhibition of PfHsp90-dependent yeast, primary screen, antimalarial PfHsp90 inhibitor project, S. cerevisiae, BacTiter-Glo luminescence (AID 504594);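 further: 0% = DMSO neutral control wells and 100% = 20 µM radicicol control wells; higher value means stronger growth inhibition because the sign is flipped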
# Conditions: S. cerevisiae expressing PfHsp90, BacTiter-Glo growth, 48 h; at 9.4 µM; active compounds read high
row,SMILES,growth inhibition
1,Cc1cccc(Oc2coc3cc(OC(=O)c4cncc(Br)c4)ccc3c2=O)c1,-0.933% (inactive)
2,Cc1ccc(P(=O)(CSC(=N)N)c2ccc(C)cc2)cc1,-1.66% (inactive)
3,CC(C)NC(=O)C1(c2ccccc2)CCOCC1,-8.01% (inactive)
4,O=C(O)CCCCCN=C1CCc2ccccc2N1,0.535% (inactive)
5,CC1(C)CC(C(CC(=O)O)c2ccccc2)CCO1 (stereo not given),-0.107% (inactive)
6,O=C1C=CC(=O)C(C2=C3C(=O)N(CCc4ccccc4)CC(=O)N3CCC2)=C1,0.713% (inactive)
7,Oc1c(Cl)cc(Cl)c(Cl)c1Cc1c(O)c(Cl)cc(Cl)c1Cl,104% (active)
8,C/C(NC(=O)c1cccs1)=C1\C(=O)C[C@@H]2[C@H]1C2(C)C,1.59% (inactive)
9,O=C(Oc1cccccc1=O)c1ccccc1,11% (inactive)
10,COC(=O)CN1C(=S)N(c2ccc(F)cc2)C(=O)C1CC(=O)Nc1ccccc1 (stereo not given),9.33% (inactive)
11,CCN1CCN(C(=S)c2ccc(OC)cc2)CC1,-1.26% (inactive)
12,COC(=O)c1cc(-c2ccc(OC)c(OC)c2)on1,-8.12% (inactive)
13,Cn1nc(-c2ccc(Cl)cc2)nc2c(=O)n(C)c(=O)nc1-2,104% (active)
14,COc1ccc(CNC(=O)N[C@H](C(=O)O)C(C)C)cc1OC,-0.856% (inactive)
15,COc1ccc(OC)c(-c2oc3ccccc3c(=O)c2O)c1,-8.17% (inactive)
16,CC(=O)NC(Cc1c[nH]c2ccccc12)C(=O)N/N=C/c1ccccc1 (stereo not given),13.4% (inactive)
17,O=C(O)C[C@@H](O)C(=O)O,-8.31% (inactive)
18,O=C1CC(c2ccc(F)cc2)Cc2nc(NCC3CCCO3)ncc21 (stereo not given),6.43% (inactive)
19,CC1(C)CC(CC(=O)O)(c2ccc(Cl)cc2)CCO1 (stereo not given),4.78% (inactive)
20,CCN(CC)CCN1C(=O)C(=O)/C(=C(/O)c2c(C)[nH]c(C(=O)OC)c2C)C1c1cccnc1 (stereo not given),-4.71% (inactive)
21,O=C(NCCNc1ccc(Cl)cc1[N+](=O)[O-])c1cccnc1,1.09% (inactive)
22,Cc1c(Cc2ccccc2)c(=O)oc2c(CN(C)C)c(O)c(Cl)cc12,-2.33% (inactive)
23,Cc1cc(=O)oc2cc(OC(C)C(=O)NCC3CCCO3)ccc12 (stereo not given),-2.4% (inactive)
24,COc1cc2c(cc1OC)C1(CCCC1)CNC2c1cccc([N+](=O)[O-])c1 (stereo not given),-7.37% (inactive)
25,COc1ccc2c(c1OC)C(=O)N1C2SC[C@H]1C(=O)NC1CC(C)(C)NC(C)(C)C1 (stereo not given in full),2.59% (inactive)
26,COc1ccc(/C=C2\CC/C(=C\c3ccc(OC)c(OC)c3)C2=O)cc1OC,-15.8% (inactive)
27,CC(=O)Nc1ccc(OS(=O)(=O)c2c(C)cc(C)cc2C)cc1,10.9% (inactive)
28,O=C1OC(=O)C2C1[C@@H]1CC[C@H]2O1 (stereo not given in full),-14% (inactive)

row,SMILES,growth inhibition
1,CC(=O)OCC(OC(C)=O)C(OC(C)=O)C(OC(C)=O)C(=O)Nc1cccc(C)c1 (stereo not given),-0.0548% (inactive)
2,O=C(O)c1ccc(OCCn2ccnc2)cc1,-4.4% (inactive)
3,C=CCc1cccc2cc(C(=O)Nc3ccc(CC(=O)O)cc3)c(=O)oc12,-7.68% (inactive)
4,Cn1nc(-c2ccccn2)nc2c(=O)n(C)c(=O)nc1-2,-12.4% (inactive)
5,Cc1ccc(C(=O)Nc2ccc(O)cc2C(=O)O)cc1C,4.07% (inactive)
6,COc1ccc(-n2cc(CNCc3cccnc3)c(-c3cccc(F)c3)n2)cc1,-18.3% (inactive)
7,N/C(=N\OC(=O)CCCOc1ccc(Cl)cc1Cl)c1ccncc1,-2.92% (inactive)
8,COc1c2c(nc3occc13)C(CC=C(C)C)(OC)C(O)CC2 (stereo not given),3.58% (inactive)
9,O=C(NCCc1nc2ccccc2[nH]1)c1cccc(Br)c1,2.71% (inactive)
10,CC(C)NS(=O)(=O)c1ccc(OCC(=O)Nc2cccc(F)c2)cc1,4.62% (inactive)
11,O=[N+]([O-])c1ccc(O)c2ncccc12,93.7% (active)
12,O=C(Cc1cccc2ccccc12)N1CC[C@@]2(O)CCCC[C@H]2C1,-9.85% (inactive)
13,O=C(Nc1ccc(F)c([N+](=O)[O-])c1)c1ccc2c(c1)OCCO2,-4.38% (inactive)
14,O=Cc1ccc(N2CCCCC2)cc1,-3.18% (inactive)
15,O=c1ccc2c(o1)/C(=C/C=C(Cl)Cl)CCC2,-2.29% (inactive)
16,CCNC(=S)N1CCN(CCN2C(=O)c3cccc4cccc(c34)C2=O)CC1,2.01% (inactive)
17,Cc1csc(-c2coc3cc(O)cc(C)c3c2=O)n1,23.5% (inactive)
18,Cc1ccc(S(=O)(=O)Oc2ccccc2/C=N/N=C(N)N)cc1,9.9% (inactive)
19,CC(C)c1ccc(/C=C/C(=O)O)cc1,-10.9% (inactive)
20,CCOC(=O)C1(Cc2cccc(Cl)c2)CCCN(C2CCN(C(C)=O)CC2)C1 (stereo not given),-10.8% (inactive)
21,O=C1c2ccccc2C(=O)N1/N=C/c1ccc(Oc2ccc([N+](=O)[O-])cn2)cc1,4.52% (inactive)
22,COc1ccc2[nH]c3c(c2c1)CCn1c-3nc2ccccc2c1=O,0.118% (inactive)
23,CCc1cc2c(=O)c(-c3ccc4c(c3)OCCO4)coc2c(CN2CCCCC2C)c1O (stereo not given),-11.5% (inactive)
24,Cc1csc(CCc2nc(C)cs2)n1,0.825% (inactive)
25,Cc1ccc2c(c1)C1OCCC1C1N2C(=O)C2C(C(=O)O)C3C=CC21O3 (stereo not given),-2.86% (inactive)
26,COc1ccc(CCn2c(C)cc3c(c2=O)C(c2ccncc2)C(C#N)=C(N)O3)cc1OC (stereo not given),-3.67% (inactive)
27,CC(C)CC(=O)NC(NC(=O)CC(C)C)c1cccc([N+](=O)[O-])c1,2.96% (inactive)
